# Laboratory results from PubChem BioAssay (NCI).
# About 83,000 compounds went through this panel and 20% of them were active in at least one assay; those are over-represented in the sample as a whole.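 Results are percent growth after 48 hours of single-concentration exposure. 100 means growth as in untreated cells, lower positive values show inhibition; negative values down to -100 show cell death.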 Values without a mark were called inactive. The source made the active and inactive calls. The calls were made as follows: active = growth percent below 10; inactive = the rest.
# Columns and labels:
# Assay in all cases: NCI-60 one-dose screen, 48 h (100 = growth as untreated, 0 = no growth, -100 = all killed)
# Details in all cases: 10 µM unless noted
# SR leukemia = test system: SR leukemia
# RPMI-8226 leukemia = test system: RPMI-8226 leukemia
# OVCAR-8 ovarian = test system: OVCAR-8 ovarian
# OVCAR-5 ovarian = test system: OVCAR-5 ovarian
# OVCAR-4 ovarian = test system: OVCAR-4 ovarian
# SK-OV-3 ovarian = test system: SK-OV-3 ovarian
# IGROV1 ovarian = test system: IGROV1 ovarian
# NCI/ADR-RES ovarian = test system: NCI/ADR-RES ovarian
# T-47D breast = test system: T-47D breast
# BT-549 breast = test system: BT-549 breast
# MDA-MB-435 melanoma = test system: MDA-MB-435 melanoma
# SW-620 colon = test system: SW-620 colon
# MCF7 breast = test system: MCF7 breast
# HCT-116 colon = test system: HCT-116 colon
# HCC-2998 colon = test system: HCC-2998 colon
# KM12 colon = test system: KM12 colon
# HS 578T breast = test system: HS 578T breast
SMILES,growth (SR leukemia),growth (RPMI-8226 leukemia),growth (OVCAR-8 ovarian),growth (OVCAR-5 ovarian),growth (OVCAR-4 ovarian),growth (SK-OV-3 ovarian),growth (IGROV1 ovarian),growth (NCI/ADR-RES ovarian),growth (T-47D breast),growth (BT-549 breast),growth (MDA-MB-435 melanoma),growth (SW-620 colon),growth (MCF7 breast),growth (HCT-116 colon),growth (HCC-2998 colon),growth (KM12 colon),growth (HS 578T breast)
COc1cc2c(c(OC)c1OC)C(=O)N[C@@H]1[C@@H](O)[C@@H](O)[C@H](O)C[C@@H]21,95.6%,102%,97.3%,106%,107%,99.9%,111%,108%,100%,110%,110%,109%,96.1%,98.9%,101%,108%,–
O=C(CCCCNC(=O)c1cc(=O)c(O)co1)Nc1ccccc1,14.3%,50.4%,93.6%,119%,79.3%,119%,99%,87%,34.6%,98.4%,98.1%,45.8%,66.1%,30%,110%,99.7%,92.9%
O=C(/C=C/C12c3ccccc3C(c3ccccc31)C1C(=O)NC(=O)C12)c1ccc(F)cc1 (stereo not given),0.421% (active),-24% (active),-64.2% (active),28%,30.3%,-1.75% (active),13.2%,5.4% (active),12.2%,2.77% (active),-12.8% (active),4.25% (active),11.8%,-18.6% (active),10.9%,8.33% (active),23.7%
CCN1C(=O)N(CC)C2C1NN=c1s/c(=C\c3cc4ccccc4[nH]3)c(=O)n12 (stereo not given),22.8%,-32.1% (active),-14.2% (active),33.9%,32.9%,31.7%,12.1%,3.61% (active),2.04% (active),12.2%,-9.5% (active),19.8%,3.88% (active),9.85% (active),10.3%,10.3%,13.8%
CCCCN1C(=O)/C(=c2\sc3n(c2=O)NC2C(N=3)N(CC)C(=O)N2CC)c2ccccc21 (stereo not given),24.5%,60.2%,36.2%,48.4%,50.8%,77.2%,47%,20.5%,18.7%,73.4%,-41.6% (active),36.2%,25%,13.1%,64.1%,20.3%,40.2%
Cn1cc(-c2nonc2-c2c[nH]c3ccccc23)c2ccccc21,11.6%,8.96% (active),16%,25.9%,30.5%,18.9%,24.4%,5.05% (active),25.9%,18.7%,-45.3% (active),22.4%,14.3%,5.44% (active),11.1%,7.64% (active),6.76% (active)
CCOC(=O)c1c(NC(=O)c2ccc(C(C)(C)C)cc2)sc2cc(O)ccc12,87.9%,104%,92.7%,104%,104%,109%,80.8%,89.2%,82.7%,94.7%,97.4%,91.7%,88.4%,92.7%,104%,86%,105%
CCOC(=O)C(=Cc1cccc(C#N)c1)C(=O)OCC,7.73% (active),15.1%,71.6%,60.1%,88.2%,91.3%,59.8%,47.6%,38.8%,71.2%,55.4%,27.9%,24.3%,20.9%,110%,54.8%,93.9%
c1ccc(CNc2ccc3nc(CCC4CCCCC4)[nH]c3c2)cc1,80.8%,47.9%,72.3%,63.4%,47.5%,86.8%,53.5%,61.8%,33.9%,72.2%,81.6%,67.8%,62%,54.6%,45.8%,66.7%,–
Cc1c2ccccc2nc2c1ccc1cccnc12,85.9%,64.8%,91.7%,83.5%,51.7%,116%,15%,60.9%,35.1%,96.3%,83%,93%,21.7%,56.2%,87.3%,78.2%,117%
CN1CCN(Cc2ccc(NC(=O)c3cncc(C#Cc4cnn5ccccc45)c3)cc2C(F)(F)F)CC1,-21.2% (active),-17.5% (active),9.77% (active),4.3% (active),-2.15% (active),15.5%,3.17% (active),-6.37% (active),35.5%,41%,6.02% (active),-14.3% (active),0.711% (active),4.92% (active),-19.1% (active),0.221% (active),-15.4% (active)
Cn1cc(-c2nonc2-c2c[nH]c3ccc(F)cc23)c2cc(Br)ccc21,27%,46%,40.5%,58.7%,43.8%,64.4%,64%,42.1%,14.8%,65.9%,51%,64.5%,32.2%,35.1%,40.1%,29.4%,63.2%
COc1ccc(C2=NN(C(=O)c3cc(OC)c(OC)c(OC)c3)C(c3ccc(N(C)C)cc3)C2)cc1 (stereo not given),15.3%,-27.9% (active),29.3%,64.7%,35.2%,35.4%,-8.59% (active),-5.85% (active),56.8%,–,-30.4% (active),28.3%,15%,11.8%,1.81% (active),23.3%,13.6%
N#Cc1c(-c2cccc([N+](=O)[O-])c2)cc(-c2ccc(Nc3nc(Nc4ccc(F)cc4)nc(Nc4ccc(F)cc4)n3)cc2)nc1N,62.9%,52.3%,89.1%,102%,114%,143%,90.9%,101%,115%,173%,112%,108%,291%,108%,113%,114%,–
COc1ccc2c(c1)c(-c1nonc1-c1cn(C)c3ccc(OC)cc13)cn2C,16.5%,39.9%,52.9%,56.2%,62%,48.2%,46.5%,22.3%,38.6%,45.7%,-25.4% (active),16.3%,20.7%,19.2%,65.7%,25.8%,34.4%
CCOc1ccc(/C=N\N=C\c2ccc(OCC)cc2)cc1,64.3%,107%,74.5%,76.9%,94.1%,101%,78.5%,78.1%,94.7%,87.7%,109%,52.8%,67.5%,45.5%,98%,98.1%,106%
COc1cc2nc(Nc3cccc(F)c3)nc(Nc3cc(C)[nH]n3)c2cc1OC,-9.83% [20 µM] (active),-41.7% [20 µM] (active),-42.5% [20 µM] (active),-100% [20 µM] (active),-88.2% [20 µM] (active),-90% [20 µM] (active),-96.1% [20 µM] (active),-57.8% [20 µM] (active),-45.8% [20 µM] (active),-83.8% [20 µM] (active),-88.7% [20 µM] (active),-58.9% [20 µM] (active),-66% [20 µM] (active),-68.2% [20 µM] (active),-88.3% [20 µM] (active),-69.2% [20 µM] (active),-59.3% [20 µM] (active)
